Sampled rows, rich in hits. Any-hit rate of the full collection: about 2.3%.
Pol III holo inh = inhibitors of bacterial DNA polymerase III holoenzyme | reconstituted DNA polymerase III holoenzyme replication, biochemical | Potency, µM (titrated, usually from 57.1 µM), without a hit: at the highest dose activity change, negative = inhibition | hit rate 0.25% among 71,000; further: potency means the concentration at half of the fitted maximal effect; on the % scale 0 is the no-effect control and ±100 the full control effect
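Reconstituted *E. coli* holoenzyme (0.35 nM Pol III, 1 nM beta, 154 nM SSB, 2 nM primase) was preincubated with compound for 15 min at RT. Synthesis on 1.4 nM ssM13Gori ran 35 min, then was stopped with PicoGreen/EDTA and read as dsDNA fluorescence.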
Hsp90 Hop PPI = changes Hsp90-Hop TPR2A binding signal, up or down; AlphaScreen TPR2A-His6 binding biotin-Hsp90 C-terminal peptide; Potency, µM (series often up to 57 µM), without a hit: at the highest dose activity change, negative = inhibition; hit rate 0.44% among 71,000; AID 595; active means well fitted curve in either direction with a large enough effect; inconclusive means small, poorly fitted or top-dose-only effect, or another doubt; further: potency means the concentration at half of the fitted maximal effect; on the % scale 0 is the no-effect control and ±100 the full control effect
YjeE inh = YjeE (TsaE) inhibition, E. coli. P0AF67. Potency, µM. hit rate 0.05% among 71,000. purified YjeE enzyme, qHTS inhibition assay
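Purified YjeE (10 uM) with BODIPY Texas Red-labeled ADP probe (2 uM); compounds pin-transferred, 15 min at room temperature. Binding inhibition read as decreased fluorescence polarization; ADP titration as control.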
BRCT inh green = blocks human BRCA1 BRCT binding to phosphopeptide, green readout; P38398; BRCA1 BRCT-phosphopeptide binding, green fluorescence polarization; Potency, µM (top dose mostly 76.9 µM), for the others: at the highest dose activity change, negative = inhibition, most hits filed as inhibitors; hit rate 0.05% among 75,000;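 further: potency means the concentration at half of the fitted maximal effect; plate controls were peptide without protein for full effect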
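Fluorescence polarization: His-tagged BRCT (~35 kDa BRCA1 C-terminus, 250 nM) bound to 100 nM fluorescein-labeled phosphorylated 10-aa BACH1 peptide, pH 7.3 phosphate buffer with DTT and Tween 20. Compounds incubated 12 min at room temperature; inhibition read as lowered polarization.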
Tau filament bind = binds recombinant human tau filaments; Potency, µM (doses to about 57.1 µM), for the others: at the top dose activity change, negative = inhibition; P10636; recombinant tau filaments, thioflavin S fluorescence, 15 h; filaments grown with octadecylsulfate alongside compound; hit rate 2% among 71,000; AID 596;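 further: potency means the concentration at half of the fitted maximal effect; on the % scale 0 is the no-effect control and ±100 the full control effect; actives lower thioflavin S fluorescence by blocking filaments or displacing dye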
Target sequence (P10636 whole entry, looked up): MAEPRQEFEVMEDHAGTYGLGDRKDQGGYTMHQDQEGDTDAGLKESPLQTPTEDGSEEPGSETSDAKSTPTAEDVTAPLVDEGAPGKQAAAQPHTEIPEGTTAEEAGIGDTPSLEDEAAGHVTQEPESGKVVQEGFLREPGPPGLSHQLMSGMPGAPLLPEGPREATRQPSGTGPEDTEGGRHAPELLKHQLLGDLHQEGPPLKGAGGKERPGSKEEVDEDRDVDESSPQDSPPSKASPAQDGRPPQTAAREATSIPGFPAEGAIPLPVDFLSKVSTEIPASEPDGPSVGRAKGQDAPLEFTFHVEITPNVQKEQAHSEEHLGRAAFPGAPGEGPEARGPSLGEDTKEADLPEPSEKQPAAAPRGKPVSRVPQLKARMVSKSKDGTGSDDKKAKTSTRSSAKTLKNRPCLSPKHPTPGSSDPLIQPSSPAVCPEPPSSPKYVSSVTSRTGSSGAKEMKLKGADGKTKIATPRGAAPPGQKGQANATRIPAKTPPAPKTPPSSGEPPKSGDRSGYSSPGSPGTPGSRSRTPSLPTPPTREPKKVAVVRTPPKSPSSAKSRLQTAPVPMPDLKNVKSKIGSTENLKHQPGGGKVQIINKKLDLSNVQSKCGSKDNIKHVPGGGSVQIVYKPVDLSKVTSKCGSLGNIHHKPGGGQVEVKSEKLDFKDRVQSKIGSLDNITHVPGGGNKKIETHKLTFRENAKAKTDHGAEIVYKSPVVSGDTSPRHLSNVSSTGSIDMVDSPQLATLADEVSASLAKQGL
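Recombinant tau protein (human, 1 uM final) plus 30 uM ODS in HEPES pH 7.4 with NaCl, DTT and thioflavine S. Compound present from the start; fluorescence at 510 nm after 15 h, 37 C.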
BRCT inh red = BRCT-phosphoprotein interaction inhibition (red fluorophore); P38398; BRCT-phosphopeptide binding, red fluorescence polarization; Potency, µM (titrated, usually from 76.9 µM), inactives show top-dose activity change, negative = inhibition, usual class: inhibitors; hit rate 0.03% among 75,000; further: on the % scale 0 is the no-effect control and ±100 the full control effect
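Fluorescence polarization: 100 nM His-tagged BRCA1 BRCT with 100 nM TAMRA-labelled phospho-BACH1 decapeptide, phosphate buffer pH 7.3 with 150 mM NaCl, DTT, 0.01% Tween 20; 12 min RT. Binding inhibition seen as FP decrease.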
Active calls of the source: *; i = inactive; u = inconclusive; x = no result shown; ! = a repeat was not active; [ ] = another dose, or the depositor's remark. Unless noted, the call rests on the fitted dose curve; in most records, active means well fitted curve in the direction sought with a large enough effect; inconclusive means small, poorly fitted or top-dose-only effect, or another doubt; inactive means no such curve, though single readings can be large; an effect the other way counts as inactive or inconclusive.

SMILES	Pol III holo inh	Hsp90 Hop PPI	YjeE inh	BRCT inh green	Tau filament bind	BRCT inh red
COc1ccc2ccccc2c1C1CC(=O)N2CN(C3CCCCC3)CSC2=C1C#N (stereo not drawn)	-10%	-12%[2.3 µM]	i	1%	13µM*	0%
CCOC(=O)C1=C(C)NC(=O)NC1c1ccco1 (stereo not drawn)	-14%	-4%	i	-2%	6%	-2%
Cn1c(=O)c2cc(S(=O)(=O)Nc3ccc4c(c3)OCO4)ccc2n(C)c1=O	1%	-4%	i	0%	1%	2%
O=Nc1c(-c2c(O)[nH]c3ccccc23)[nH]c2ccccc12	-14%	13µM*!	i	2%	0.4µM*	3%
Oc1ccc(C=Nc2ccc(N3CCOCC3)cc2)c(O)c1	-15%	-21%	i	12%	20µM*	-2%
CN(C)c1ccc(NC(=O)Cn2cc3c(n2)CCCC3)cc1	-11%	u	i	-3%	13µM*	-1%
CN(C)c1ccc(-c2nc(NC3CCNCC3)c3ccccc3n2)cc1	u	-7%	i	-2%	i	1%
CN(C)c1ccc(N/C=C/C(=O)c2ccccc2)cc1	-4%	u	i	6%	16µM*	-1%
Cc1ccc(-n2nc(C)c3c2OC(N)=C(C#N)C3c2ccco2)cc1 (stereo not drawn)	x	x	x	-3%	x	-2%
COc1ccc(N2CCN(CCCNC(=O)CC3Oc4ccc(C)cc4NC3=O)CC2)cc1 (stereo not drawn)	-4%	-7%[2.3 µM]	i	-2%	25µM*	1%
CCN=c1scc(-c2ccc3c(c2)NC(=O)CO3)n1N=C1CCCC1	2%	u	i	4%	13µM*	0%
COc1ccc(C(=O)COC(=O)CN2C(=O)NC(C)(C)C2=O)cc1OC	0%	-1%	i	1%	-11%	0%
COc1ccc2c(C(=O)CN(C)C3CCCCC3)c[nH]c2c1	-6%	-5%	i	3%	25µM*	0%
COc1cccc(Nc2ncc3nc(-c4ccc(Cl)cc4)c(=O)n(C4CC4)c3n2)c1	4%	-2%	i	0%	25%	-2%
N#Cc1nc(N2CCCCC2)nc(N2CCOCC2)n1	3%	0%	i	-2%	2.5µM*	0%
Cc1nn2cc(-c3ccc(N)cc3)nc2s1	-10%	-12%	i	-1%	16µM*	0%
COc1ccc2c(Cc3c4ccccc4cc4ccccc34)cncc2c1O	-10%[11.4 µM]	-10%[11 µM]	i	-1%[15.4 µM]	-20%[11.4 µM]	0%[15.4 µM]
Cc1ccc2c(C)nc(Nc3nc(CSc4nnnn4-c4ccccc4)cc(=O)[nH]3)nc2c1	13µM*	-5%	i	-2%	35%	-1%
CC(=O)O[C@H]1CC[C@@]2(C)C(=CC[C@@H]3[C@@H]4CC[C@H](c5cc(C(F)(F)F)n(C(C)=O)n5)[C@]4(C)CC[C@@H]32)C1	-5%[11.4 µM]	-3%[11 µM]	i	-2%[15.4 µM]	29%[11.4 µM]	1%[15.4 µM]
S=C(Nc1ccccn1)c1ccccn1	-4%	10µM*	i	-1%	25µM*	1%
COc1ccc(-n2c(=O)c(CCc3ccccc3)nc3cncnc32)cc1	-7%	1%	i	-2%	-10%	-1%
Cc1cc(C)n(-c2nc(Nc3ccccc3)nc(-n3nc(C)cc3C)n2)n1	-12%	0%	i	-1%	0%	1%
Cn1cnc2c(NC3CCCC3)ncnc21	-2%	-4%	i	-3%	-3%	-3%
Nc1[nH]c(=S)[nH]c(=O)c1N=Nc1c(Br)cc(S(N)(=O)=O)cc1Br	-9%[11.4 µM]	0%[11 µM]	i	0%[15.4 µM]	-2%[11.4 µM]	0%[15.4 µM]
COc1ccc(C2C(C(C)=O)=C(C)N=c3s/c(=C\c4ccc5c(c4)OCO5)c(=O)n32)c(OC)c1 (stereo not drawn)	6%	-30%	i	7%	4µM*	0%
SMILES	Pol III holo inh	Hsp90 Hop PPI	YjeE inh	BRCT inh green	Tau filament bind	BRCT inh red
c1cc2c3c(c1)c1c(n3CCNC2)CCCC1	-2%	-24%	i	-9%	32µM*	-1%
COc1ccc(CCn2c(=N)c(C(=O)N3CCN(C)CC3)cc3c(=O)n4ccccc4nc32)cc1	-10%	-4%	i	0%	16µM*	0%
c1ccc(-c2nn3c(-c4ccncc4)nnc3s2)nc1	-14%	u	i	-5%	13µM*	-4%
COc1ccc(Nc2cc(C(=O)NCCCN3CCN(C)CC3)c3ccccc3n2)cc1OC	-2%	-4%	i	-3%	16µM*	-1%
CC1(C(=O)Nc2nccs2)Cc2ccccc2C(=O)O1 (stereo not drawn)	-5%	-22%	i	1%	13µM*	-3%
O=c1c(-c2cccc(Cl)c2)nc2cncnc2n1Cc1ccccc1Cl	-7%	-1%	i	8%	6.3µM*	0%
CCOc1cc(N2CCOCC2)c(OCC)cc1NC(=O)c1nc2nc(C)cc(C)n2n1	-3%	-4%	i	-1%	25µM*	2%
C=C1c2cccc(O)c2C(O)=C2C(=O)[C@@]3(O)C(O)=C(C(N)=O)C(=O)[C@@H](N(C)C)[C@@H]3[C@@H](O)[C@H]12	-14%[25.6 µM]	u	i	-9%[34.4 µM]	-24%[25.6 µM]	-20%[34.4 µM]
O=C(COC(=O)c1ccccn1)Nc1nccs1	-3%	-2%	i	-1%	10%	0%
CN(C)c1ncc2nc(-c3ccc(Cl)cc3)c(=O)n(C[C@H]3CCCO3)c2n1	-7%	-4%	i	0%	4%	1%
c1ccc(-c2nn3c(-c4ccco4)nnc3s2)nc1	-4%	-10%	i	-3%	-24%	-3%
CC(C)c1c(O)ccc2c1CCC1C(C)(C)CCC[C@@]21C (stereo partly drawn)	x	x	x	-3%[3.08 µM]	x	0%
O=C(OCC(=O)N1CCCC1)c1cncc(Br)c1	-2%	-2%	i	-4%	-3%	-1%
CCCC(=Nc1ccccc1)C1=C(O)C(C(=O)OC)C(C)(C)CC1=O (stereo not drawn)	-1%	0%	i	-1%	11%	-1%
CCc1nc(Nc2ccc(N3CCN(C(C)=O)CC3)cc2)c2oc3ccccc3c2n1	-7%	-19%	i	2%	20µM*	0%
COCC(=O)N1CCC2(CCN(Cc3ccccc3)CC2)CC1	-4%	0%	i	-1%	-2%	0%
COc1ccc2[nH]cc(CCNc3cc(-c4cccc(C#N)c4)ncn3)c2c1	-2%	-12%	i	0%	-5%	0%
CN(C)c1ncnc2ccc(-c3ccccc3C(F)(F)F)cc12	-12%	-2%	i	10%	4%	-2%

Source: PubChem BioAssay (National Center for Advancing Translational Sciences (NCATS))
